About 2,000 (4.3%) of roughly 47,000 compounds were called active. No stated cut-off is given here; in the data, active means inhibition above about 30%; inactive means the rest. Many of the other results were omitted from the sample, so actives are more common in it than they were.
molecular target: Ubiquitin carboxyl-terminal hydrolase 8 (Homo sapiens) (UniProt P40818); assay: inhibitors of human USP8 deubiquitinase (AID 1645853); conditions: purified USP8, Ub-rhodamine cleavage fluorescence, 30 min; at 20 µM; active compounds read high
Sequence (P40818 whole entry, looked up): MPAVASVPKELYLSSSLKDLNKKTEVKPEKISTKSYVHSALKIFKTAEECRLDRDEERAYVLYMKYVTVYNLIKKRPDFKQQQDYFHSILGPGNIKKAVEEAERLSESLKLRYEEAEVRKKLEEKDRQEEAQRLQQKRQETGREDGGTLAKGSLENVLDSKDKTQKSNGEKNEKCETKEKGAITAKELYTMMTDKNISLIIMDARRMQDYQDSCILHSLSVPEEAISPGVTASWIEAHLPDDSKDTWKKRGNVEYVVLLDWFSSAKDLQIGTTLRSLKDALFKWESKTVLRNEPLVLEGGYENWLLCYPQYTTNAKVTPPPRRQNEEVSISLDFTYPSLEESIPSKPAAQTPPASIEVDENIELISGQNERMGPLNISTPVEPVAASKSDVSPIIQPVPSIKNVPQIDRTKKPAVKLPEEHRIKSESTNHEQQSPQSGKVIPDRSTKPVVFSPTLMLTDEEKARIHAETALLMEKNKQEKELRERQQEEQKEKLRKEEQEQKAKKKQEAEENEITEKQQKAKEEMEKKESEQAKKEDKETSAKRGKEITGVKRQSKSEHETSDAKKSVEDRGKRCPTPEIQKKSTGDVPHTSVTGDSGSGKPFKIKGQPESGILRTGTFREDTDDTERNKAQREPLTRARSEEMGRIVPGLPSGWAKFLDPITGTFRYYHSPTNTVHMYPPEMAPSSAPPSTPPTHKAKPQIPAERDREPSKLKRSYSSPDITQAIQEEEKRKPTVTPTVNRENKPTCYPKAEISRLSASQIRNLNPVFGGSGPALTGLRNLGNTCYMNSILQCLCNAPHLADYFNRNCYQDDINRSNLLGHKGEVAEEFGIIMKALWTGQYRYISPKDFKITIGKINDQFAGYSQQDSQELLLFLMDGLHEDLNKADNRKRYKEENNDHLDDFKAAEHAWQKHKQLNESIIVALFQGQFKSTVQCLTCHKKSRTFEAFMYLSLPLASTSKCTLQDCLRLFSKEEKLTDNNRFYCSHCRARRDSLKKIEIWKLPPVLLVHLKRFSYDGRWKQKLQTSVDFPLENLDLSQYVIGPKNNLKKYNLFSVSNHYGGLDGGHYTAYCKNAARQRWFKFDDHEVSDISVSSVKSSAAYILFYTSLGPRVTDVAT

inhibition, active:
CC(C)Nc1ncnc2c1c(C(=O)N1CCCC1)c1ccccn12 55.5%
CCc1ccccc1NC(=O)CSc1nnc(-c2ccncc2)o1 54.3%
Cn1nc(C2CCCN(Cc3cc(F)cc(F)c3)C2)c2nccnc21 (centres undefined) 32.7%
Cc1cc(=O)n(CC(=O)Nc2ccc3c(c2)OCO3)c2c1c(-c1ccccc1)nn2-c1ccccc1 67.9%
O=C(Cc1ccccc1)Nc1ccc(-c2nc3cnccc3o2)c(O)c1 74.3%
CC(Nc1nnc(Cc2ccccc2)c(=O)[nH]1)c1ccccc1 (centres undefined) 85.5%
CC1(C)Cc2c(c(-c3ccco3)nc3sc4c(SCCCc5ccccc5)ncnc4c23)CO1 75.7%
Cc1cc(-c2nnc(SCC(=O)Nc3ccc(Br)c(C)c3)n2N)n[nH]1 31%
N#Cc1cccc(S(=O)(=O)c2c[nH]c3ccc(Cl)cc3c2=O)c1 46.9%
O=C(NC1CCN(Cc2ccccc2)CC1)c1cc2cn(C3CC3)cc2s1 31.4%
O=S(=O)(Cc1nnc(-c2cc(Cl)cc(Cl)c2)o1)c1ccc(Cl)cc1 45.6%
COc1ccc(CC(=O)Nc2ccc3c(c2)CN(C(=O)c2ccco2)CC3)cc1 33.2%
Cc1ccc(-c2ncc(C(=O)Nc3ccccc3C)c(-c3ccncc3)n2)cc1 41%
Cc1ccc(-c2cn3ccn(-c4ccc(C)cc4C)c(=O)c3n2)cc1 43%
COCCn1cnc2c1c(=O)n(CC(=O)Nc1c(C)cc(C)cc1C)c(=O)n2Cc1ccccc1 32.6%
COc1cccc(-n2c(=O)c(C(=O)NC(C)c3ccccc3)c(O)c3cccnc32)c1 (centres undefined) 81.5%
Oc1cccc2nc3c(O)cccc3nc12 94.4%

inhibition, inactive:
COc1cccc(CNC(=O)c2ccc(-c3cncnc3)nc2)c1 -15.9%
CN1[C@@H](CCC(=O)NCc2ccc(F)cc2)CNC(=O)[C@@H]2[C@H]1CCN2CC1CC1 -6.51%
CCOC(=O)c1c(NC(=O)c2ccco2)sc(Cc2ccc3c(c2)OCO3)c1C 20.7%
Cc1cccc(NC(=O)Cn2c(C)ccc(NC(=O)Nc3cccc(C)c3)c2=O)c1 26.5%
Cc1ccc(NC(=O)CCn2cnc3c2c(=O)n(C)c(=O)n3C)cc1 -3.63%
Nc1ccccc1-c1nnc(Cc2ccccc2)c(=O)[nH]1 -0.271%
Cc1ccc(S(=O)(=O)Oc2cccnc2)c(C)c1F 10.5%
CCOc1cc(S(=O)(=O)Nc2ccc3cn[nH]c3c2)ccc1Cl 22.3%
O=C(NCc1ccc2c(c1)OCO2)C1CCCN(c2nc3ccc(Cl)cc3[nH]2)C1 (centres undefined) 7.49%
N#Cc1cccc(S(=O)(=O)N2CCC3(CC2)OC(=O)Nc2ccccc23)c1 10.6%
O=C(c1cnccn1)N1CC(C(=O)N2CCCC2)C1 0.517%
COc1ccccc1CN1C(=O)c2cc3occc3n2CC1(C)C(=O)NC1CCCCC1 (centres undefined) 13.4%
COCCn1c(=O)[nH]c2cc(C(=O)N3CCC(Cc4ccccc4)CC3)ccc2c1=O -0.0121%
O=C(Cn1c(=O)n(Cc2ccc3c(c2)OCO3)c(=O)c2ccccc21)NCc1ccco1 8.11%
COc1ccc(-c2noc(-c3cccc(OCC(=O)NC(C)C)c3)n2)cc1 -16.3%
Cc1ccc(CCNCc2c(C(=O)O)n(C)c3ccccc23)cc1 -1.77%
O=C(NCCc1ccccc1)c1cc2c(s1)CS(=O)(=O)C2 3.17%
CCCCCn1c(=O)c2sccc2n2c(CCC(=O)NC3CC3)nnc12 5.66%
CCc1ccccc1NS(=O)(=O)c1c(C)[nH]c(C)c1C(=O)N1CCCC1 2.16%
Cc1ccc(CC(=O)N2CCN(C(=O)c3cc(-c4ccccn4)n[nH]3)CC2)cc1 -164%
Cc1ccc(F)cc1NC(=O)c1cnc(-c2ccccc2)nc1-c1ccncc1 12.2%
O=C(C1CCCCC1)N1CCN(c2ncnc3c2nnn3Cc2ccccc2)CC1 6.37%
Cc1ccc(N2C(=O)CN(S(=O)(=O)c3ccccc3)CC2(C)C(=O)NCCC(C)C)cc1C (centres undefined) 6.01%
COc1cccc(-c2noc(CN3CCCC3c3cc(OC)ccc3OC)n2)c1 (centres undefined) -12.7%
CCc1ccc(NC(=O)CSc2nc(-c3ccccc3F)nc3cc(=O)[nH]n23)cc1 -16%
CCN1C(=O)c2ccccc2Sc2ccc(C(=O)NCc3ccc(OC)cc3OC)cc21 4.79%
O=C(Nc1c2c(nn1-c1cccc(Cl)c1)CS(=O)(=O)C2)c1cccs1 9.3%
O=C(Nc1ccc2oc(-c3ccccc3)nc2c1)c1cccc(-n2cnnc2)n1 3.67%
COc1ccccc1NS(=O)(=O)c1ccc2oc(Nc3ccc(Cl)c(C(F)(F)F)c3)nc2c1 -24.6%
Cc1noc(C2(NC(=O)Cc3ccccc3C)CCCCC2)n1 -1.15%
COc1cc(N2CC[C@@H]3[C@@H](CO[C@H]3CNc3ncccn3)C2)ncn1 -92.4%
O=C(O)c1ccc2c(=O)n3c(nc2c1)/C(=C/c1cccc(C(F)(F)F)c1)CC3 14.9%
CC(=O)c1ccc(NC(=O)c2cccc(-c3nc(-c4ccccc4)no3)c2)cc1 8.62%
c1cc(CNCc2ccc3c(c2)OCO3)ccn1 11%
CC1CN(C(=O)c2ccc(-n3cccn3)c(C#Cc3ccccn3)c2)CC(C)O1 (centres undefined) -93.1%
CCOc1ccc(Nc2nc(O)c(CC(=O)Nc3cccc(C)c3)s2)cc1 29.3%
Cc1cc(F)ccc1NC(=O)Cc1n[nH]c(Cc2ccccc2)n1 2.95%
Cn1c(CC2CCN(S(=O)(=O)c3cccnc3)C2)nc2cccnc21 (centres undefined) 13.9%
O=C(NCCc1ccccc1)c1ccc2c(=O)nc3c(-c4ccccc4F)n[nH]n3c2c1 2.58%
CC1CCN(C(=O)c2ncn3c2CN(C)S(=O)(=O)c2ccccc2-3)CC1 6.05%
Cc1ccc(Cc2nnc(C(=O)NC(C)c3ccccc3)o2)cc1 (centres undefined) 0.117%
CCOc1ccccc1NC(=O)COc1cccc2c1OC(C)(C)C2 8.84%
CCCCc1nc2sc3c(SCC(=O)NCc4ccccc4)ncnc3c2c2c1CCC2 -1.42%
COc1cccc(NC(=O)Cn2c(-c3ccccc3)nc(C)cc2=O)c1 2.3%
Cc1ccc(N2CCCS2(=O)=O)cc1NC(=O)Cc1ccc(Cl)cc1 15.3%
O=C(C1CCC1)N1CCCN(c2ccc([N+](=O)[O-])cn2)CC1 -127%
CCCNc1cc(N2CCCC(CCC(=O)N3CCC(C)CC3)C2)ncn1 (centres undefined) -110%
COc1cccc(CNS(=O)(=O)c2cc(-c3cc(C)no3)ccc2OC)c1 -16.2%
CCc1ccc(S(=O)(=O)N2CCN=C2N2CCCCC2)cc1 -0.222%
CS(=O)(=O)N(Cc1ccccc1F)c1ccc(Oc2ccc(N(Cc3ccccc3F)S(C)(=O)=O)cc2)cc1 0.186%
CN(C)[C@@H]1CN(S(=O)(=O)N2CCOCC2)C[C@H]1O 11.8%
CCCCCCSc1ncnc2c1sc1nc(-c3ccccc3)c3c(c12)CC(C)(C)OC3 -5.24%
Cc1ccc(-n2c3c(c(=O)[nH]c2=O)CN(Cc2ccco2)CN3)cc1 -10.7%
COc1cccc(CCNC(=O)Cc2cc(-c3ccc(C)cc3)on2)c1 -12.1%
Fc1ccc(-n2cc(-c3ccccc3)c3c(NCc4ccco4)ncnc32)cc1 5.27%
O=C(CN1CCC(c2nc(-c3ccccc3)no2)CC1)Nc1ccccc1 3.46%
Cc1cc(C)n(CCC(=O)NCC2CCOCC2)n1 -2.76%
COc1ccc(-c2cnoc2-c2ccc(O)cc2O)cc1OC 22%
COCCN1CC[C@@H]2Oc3ccccc3S(=O)(=O)N(Cc3cccnc3)[C@H]2CC1 -50.1%
COc1ccc(-c2nc(C3CC(=O)N(c4ccccc4)C3)no2)cc1 (centres undefined) 12.9%
CC(=O)Nc1ccc(S(=O)(=O)NCc2cn3ccccc3n2)cc1 -7.51%
FC(F)(F)c1ccc(-c2cnc([C@@H]3COCCN3C3CCOCC3)[nH]2)cc1 2.96%
COc1cc2c(cc1OC)C(c1cccs1)N(C(=O)c1ccc3n[nH]nc3c1)CC2 (centres undefined) 6.71%
O=C(NCc1ccncc1)c1nnn(-c2ccc(F)cc2)c1-c1ccncc1 5.41%
Cc1noc(C)c1S(=O)(=O)NCc1ccc2c(c1)CCN2C(=O)C(C)C 21.9%
Nc1c(-c2ccc(Cl)cc2)cnc2c(-c3ccccc3)c(COc3ccccc3)nn12 -0.15%
Nc1nc(N2CCCC2)nc2c1CCN(Cc1ccc3ncccc3c1)C2 -7.44%
CCCN1CCC(N2C[C@@H]3CN(S(=O)(=O)c4ccccc4)C[C@@H]3C2)CC1 -38.2%
CCc1ccc(S(=O)(=O)NCC(O)COc2ccc(OC)cc2)cc1 (centres undefined) -1.1%
CN1C(=O)C2(CCN(C(=O)c3ccccc3Cl)C2)c2ccccc21 (centres undefined) -3.42%
COCCn1cnc2c(-c3ccccc3)cn(CC(=O)NCc3ccccc3)c2c1=O 0.16%
O=C(Cc1cccc(F)c1)NC1(c2nc(C3CC3)no2)CCCCC1 5.33%

Source: PubChem BioAssay AID1645853 (Buhrlage Lab, Dana-Farber Cancer Institute and Novartis …, 2021)
